Compound activity deposited in PubChem BioAssay by several laboratories.
EP2 mod – EP2 receptor (human) modulation; induction, % at 25 µM; EP2-expressing cells, cAMP HTRF FRET, PGE2 co-stimulation; P43116; actives 0.83% (n = 260,000);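 active = compounds whose cAMP rise, as percent of the full-agonist control response, exceeds 60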;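 also: rat C6 glioma line stably carrying human EP2 under a CMV promoter; the protocol text gives 20 µM as final concentration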
S1P3 antag – blocks the human S1P3 receptor. Q99500. CHO S1P3 NFAT-BLA reporter, FRET fluorescence, antagonist mode. inhibition, % at 4.98 µM. actives 0.27% (n = 170,000);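 active = inhibition above the plate cutoff, the mean inhibition of test wells on that plate plus 3 SD, cut at about 28% in these data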;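 also: cells challenged with S1P at its EC80 of 0.8 µM; blue over green emission ratio from cleaved BLA substrate after 4 h stimulation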
PGE2 EP2 inh – EP2 receptor (human) inhibition; P43116; C6 glioma cells expressing human EP2, cAMP TR-FRET; cells stimulated with saturating PGE2; inhibition, % at 25 µM; actives 0.52% (n = 260,000); AID 1422;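 active = percent inhibition above 40 after rounding to a whole number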;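 also: rat C6 glioma host cells with rolipram phosphodiesterase inhibitor present; the protocol text gives 20 µM as final concentration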
KCC2 mod – modulates chloride dependent transport by human KCC2. B-score of Tl+ flux slope (higher = more flux/activation; lower = inhibition) at 10 µM. Q9H2X9. AID 1456. KCC2 cells, thallium flux FluoZin-2 fluorescence. actives 2.2% (n = 190,000);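 active = thallium flux slope and its plate-corrected score both differing from the plate sample mean at a set confidence after two filtering rounds, in either direction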;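 also: slope of fluorescence scaled to starting intensity during 10 to 20 s after thallium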
Target sequence (Q9H2X9 whole entry, looked up): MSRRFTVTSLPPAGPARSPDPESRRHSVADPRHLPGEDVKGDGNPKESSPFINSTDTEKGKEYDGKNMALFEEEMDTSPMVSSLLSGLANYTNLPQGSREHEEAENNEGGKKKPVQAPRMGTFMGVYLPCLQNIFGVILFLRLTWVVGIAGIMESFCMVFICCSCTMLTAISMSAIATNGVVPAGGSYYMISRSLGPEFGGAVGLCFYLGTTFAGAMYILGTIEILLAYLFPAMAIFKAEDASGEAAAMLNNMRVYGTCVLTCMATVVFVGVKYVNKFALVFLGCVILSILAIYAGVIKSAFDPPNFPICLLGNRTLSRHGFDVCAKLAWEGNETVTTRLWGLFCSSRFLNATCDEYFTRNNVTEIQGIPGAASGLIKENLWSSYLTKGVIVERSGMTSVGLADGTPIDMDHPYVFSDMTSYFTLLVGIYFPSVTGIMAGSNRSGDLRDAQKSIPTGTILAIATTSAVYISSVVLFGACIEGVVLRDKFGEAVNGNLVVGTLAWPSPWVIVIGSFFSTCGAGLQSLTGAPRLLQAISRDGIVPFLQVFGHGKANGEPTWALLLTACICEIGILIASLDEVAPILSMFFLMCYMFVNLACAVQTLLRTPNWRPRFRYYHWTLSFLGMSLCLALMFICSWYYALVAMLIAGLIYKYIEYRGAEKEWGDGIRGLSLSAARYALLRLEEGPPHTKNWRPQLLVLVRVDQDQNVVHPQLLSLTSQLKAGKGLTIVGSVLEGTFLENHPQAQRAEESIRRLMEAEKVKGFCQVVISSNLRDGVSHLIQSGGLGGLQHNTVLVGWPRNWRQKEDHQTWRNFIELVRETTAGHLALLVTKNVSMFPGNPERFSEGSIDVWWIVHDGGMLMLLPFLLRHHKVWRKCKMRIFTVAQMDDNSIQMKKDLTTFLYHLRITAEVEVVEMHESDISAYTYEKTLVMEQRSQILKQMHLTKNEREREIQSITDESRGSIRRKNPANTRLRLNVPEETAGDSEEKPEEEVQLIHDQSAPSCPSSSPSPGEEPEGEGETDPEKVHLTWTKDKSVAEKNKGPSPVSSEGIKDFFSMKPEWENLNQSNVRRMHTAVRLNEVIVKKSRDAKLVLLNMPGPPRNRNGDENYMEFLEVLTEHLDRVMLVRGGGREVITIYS
KCC2 secondary – confirmation of human KCC2 transport modulators; normalised thallium flux (F/F0 slope) at 10 µM; shares compounds with KCC2 mod; actives 15% (n = 3,700); HEK293-KCC2, thallium flux, FluoZin2 fluorescence; active compounds read high;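 active = thallium flux slope above the same plate's solvent-only control mean plus 3 SD; inconclusive = the two replicate wells disagree; inactive = no significant difference from solvent-only control wells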
KCC2 bumet counter – thallium flux despite bumetanide block in KCC2 cells, secondary assay 3; shares compounds with KCC2 mod; normalized thallium flux at 10 µM; AID 1714; actives 49% (n = 3,700); HEK293-KCC2 + bumetanide/ouabain, thallium flux FluoZin2; active compounds read high;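 active = thallium entry rate above the same plate's blocked-transporter control wells by more than 3 SD; inconclusive = the two repeat wells disagree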;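 also: raw slope of fluorescence over initial fluorescence between 10 and 20 s after thallium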
KCC2 secondary2 – confirmation of human KCC2 transport modulators. shares compounds with KCC2 mod. HEK293-KCC2, thallium flux FluoZin2 fluorescence; actives lie on both sides; F/F0 rise rate, 10–20 s post-thallium. normalized thallium flux at 10 µM. actives 23% (n = 3,700). AID 1715;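 active = thallium flux slope more than 3 SD above or below the plate's solvent-only control mean, mostly below; inconclusive = the two repeat wells disagreed; inactive = no significant shift from solvent-only controls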
HEK counter1 – acts in parental HEK cells, KCC2 counter-screen; HEK293 parental cells, thallium flux FluoZin2, ouabain; baseline-ratio fluorescence slope, 10–20 s after thallium; actives 46% (n = 3,700); AID 1716; thallium flux rate (normalised fluorescence) at 10 µM; shares compounds with KCC2 mod;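 active = thallium flux rate significantly above the same plate's solvent-only control wells, beyond their mean plus 3 SD; inconclusive = the two replicate wells gave conflicting results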
KCC2 ouabain – confirmation of human KCC2 modulators with ouabain; shares compounds with KCC2 mod; HEK293-KCC2, thallium flux FluoZin2 fluorescence; bidirectional: low = inhibitor, high = activator; raw Tl+ flux slope (below DMSO = inhibition, above = activation) at 10 µM; actives 48% (n = 3,700);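 active = thallium flux slope beyond 3 SD from same-plate DMSO control mean in most replicates, usually higher, sometimes lower; inconclusive = repeat tests gave conflicting results; inactive = no significant difference from controls in most replicates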;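 also: slope of initial-normalized fluorescence between seconds 10 and 20 after thallium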
HEK counter2 – counter-screen for KCC2 modulators: effect in parental HEK293 cells | thallium flux slope at 10 µM | AID 1718 | actives 33% (n = 3,700) | shares compounds with KCC2 mod | thallium flux FluoZin-2 fluorescence slope;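 active = thallium flux slope above the same plate's solvent-control mean plus 3 SD in both duplicate wells; inconclusive = duplicate wells that disagreed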;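 also: run without ouabain in cells lacking the KCC2 cotransporter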
Each line names hits and unclear results; the compound was inactive in the other large screens (follow-up assays come after a bar, where shown). The list is not random: actives were taken first. Their share in the collection is about 3.1%.

COc1ccc2cc(CN(C(=S)Nc3ccc(C)cc3)C3CCCCC3)c(=O)[nH]c2c1	none (no result: S1P3 antag, KCC2 mod)
CC(c1ccc(F)cc1)n1c(-c2cccs2)n[nH]c1=S (configuration not stated)	KCC2 mod 5.19 | KCC2 secondary inactive | KCC2 bumet counter 0.0165 | KCC2 secondary2 inactive | HEK counter1 0.014 | KCC2 ouabain inconclusive | HEK counter2 0.0157
Cc1nc2c(ccc3nc(NC(=O)c4ccc5c(c4)OCCO5)sc32)s1	none
c1ccc(-c2nc(CSc3n[nH]c(-c4cccs4)n3)cs2)cc1	KCC2 mod -3.78 (no result: S1P3 antag) | KCC2 secondary inactive | KCC2 bumet counter inactive | KCC2 secondary2 0.0238 | HEK counter1 inactive | KCC2 ouabain inactive | HEK counter2 inactive
CCC[n+]1cccc(C(=O)c2ccccc2)c1	none (no result: S1P3 antag, KCC2 mod)
CCn1c2cc(C)oc2c2cnn(CC(=O)NCCc3ccco3)c(=O)c21	none (no result: S1P3 antag, PGE2 EP2 inh, KCC2 mod)
CCOc1cccc(C(=O)NC(=S)Nc2cccc(C)c2)c1	KCC2 mod 6.4 | KCC2 secondary inactive | KCC2 bumet counter 0.011 | KCC2 secondary2 inactive | HEK counter1 0.012 | KCC2 ouabain inconclusive | HEK counter2 0.015
CCN(C(=S)NC(=O)C1CCCC1)C1CCCCC1	KCC2 mod 7.31 | KCC2 secondary inactive | KCC2 bumet counter 0.0296 | KCC2 secondary2 inactive | HEK counter1 inconclusive | KCC2 ouabain 0.0333 | HEK counter2 inconclusive
CCc1ccc(Nc2ncc3c(n2)CC(c2ccc(OC)cc2)CC3=O)cc1 (configuration not stated)	none (no result: S1P3 antag)
Cc1cccc(N(CC(=O)N2CCN(c3ccc(F)cc3)CC2)S(C)(=O)=O)c1C	none
Cc1ccc(S(=O)(=O)N2CCC(=O)N(C(COCc3ccccc3)Cc3ccccc3)CC2)cc1 (configuration not stated)	KCC2 mod -5.9 | KCC2 secondary inactive | KCC2 bumet counter inactive | KCC2 secondary2 inconclusive | HEK counter1 inactive | KCC2 ouabain 0.015 | HEK counter2 inactive
COc1cccc(C(=O)Nc2nnc(-c3ccc(Cl)cc3)o2)c1	KCC2 mod 45.6 | KCC2 secondary inconclusive | KCC2 bumet counter 0.111 | KCC2 secondary2 0.0945 | HEK counter1 0.0954 | KCC2 ouabain 0.101 | HEK counter2 0.0893
NC(=O)c1ccc(F)cc1	none | KCC2 secondary inactive | KCC2 bumet counter inactive | KCC2 secondary2 inactive | HEK counter1 inactive | KCC2 ouabain inactive | HEK counter2 inactive
O=C(c1ccc2nsnc2c1)N1C2CCC1CC(c1ccc(F)cc1)C2 (configuration not stated)	none (no result: S1P3 antag, KCC2 mod)
CCOC(=O)/C(=C/C=C1\Sc2cc(C)c(C)cc2N1CC)C(C)=O	none
Cc1ccc(/C=C2/NC(=O)N(Cc3ccccc3F)C2=O)s1	none
COC(=O)c1cccc(NC(=O)CSc2nnnn2-c2ccc(OC)cc2OC)c1	none (no result: S1P3 antag, KCC2 mod)
Cc1noc(/C=C/c2ccco2)c1S(=O)(=O)N1CCC(C(=O)N2CCc3ccccc3C2)CC1	none (no result: PGE2 EP2 inh) | KCC2 secondary inactive | KCC2 bumet counter inactive | KCC2 secondary2 0.026 | HEK counter1 inactive | KCC2 ouabain inconclusive | HEK counter2 inactive
CC1CCCCC12NC(=S)N(c1ccccc1)N2 (configuration not stated)	KCC2 mod 8.08 | KCC2 secondary inconclusive | KCC2 bumet counter 0.0224 | KCC2 secondary2 inactive | HEK counter1 0.0162 | KCC2 ouabain inactive | HEK counter2 0.0119
CCOC(=O)C1=NN(C(=O)c2cccc(Br)c2)C(O)(C(C)(C)C)C1 (configuration not stated)	KCC2 mod 107 | KCC2 secondary 0.048 | KCC2 bumet counter 0.13 | KCC2 secondary2 0.052 | HEK counter1 inconclusive | KCC2 ouabain 0.099 | HEK counter2 0.039
CCOc1ccc2[nH]c3c(c2c1)CN(C(=O)c1cnc(C(C)(C)C)nc1)CC3	none (no result: S1P3 antag, KCC2 mod)
c1ccc(Cn2c(-c3cncs3)nc3ccccc32)cc1	none (no result: S1P3 antag)
COc1cccc2cc(-c3nnc(SCC(=O)Nc4nc(C)cs4)n3C)oc12	KCC2 mod -3 | KCC2 secondary inactive | KCC2 bumet counter inactive | KCC2 secondary2 inactive | HEK counter1 inactive | KCC2 ouabain inactive | HEK counter2 inactive
O=C(CSc1nnc2ncccn12)N1c2ccccc2Sc2ccc(Cl)cc21	none (no result: S1P3 antag, KCC2 mod)
CCOC(=O)c1c(-c2cccs2)csc1NC(=O)CCCC(=O)O	none (no result: S1P3 antag, KCC2 mod) | KCC2 secondary inactive | KCC2 bumet counter 0.006 | KCC2 secondary2 inactive | HEK counter1 inconclusive | KCC2 ouabain inactive | HEK counter2 inactive
C=C(C)C1CC=C(C)/C(=N\NC(=S)Nc2ccc(C)cc2)C1 (configuration not stated)	KCC2 mod 4.62 | KCC2 secondary inactive | KCC2 bumet counter 0.0222 | KCC2 secondary2 inactive | HEK counter1 0.0119 | KCC2 ouabain 0.0402 | HEK counter2 0.0112
CCCCN(CC)S(=O)(=O)c1ccc(C(=O)Nc2nnc(-c3cccs3)o2)cc1	KCC2 mod 22.5 | KCC2 secondary 0.016 | KCC2 bumet counter 0.0749 | KCC2 secondary2 inactive | HEK counter1 0.0361 | KCC2 ouabain 0.0504 | HEK counter2 0.011
O=C(O)c1ccc(C=C(c2nc3ccccc3s2)c2nc3ccccc3s2)cc1	KCC2 mod -5.2 | KCC2 secondary inactive | KCC2 bumet counter inactive | KCC2 secondary2 inactive | HEK counter1 inactive | KCC2 ouabain inactive | HEK counter2 inactive
COc1ccc(OCCCC(=O)Nc2nc(-c3ccccc3)c(C)s2)cc1	none (no result: S1P3 antag, KCC2 mod)
COc1ccc2c(c1)cc(C)c1nnc(SCC(=O)Nc3ccc4c(c3)OCO4)n12	none (no result: S1P3 antag, KCC2 mod)
COc1ccccc1CN1CCc2nc(N3CCCC(C)C3)[nH]c(=O)c2C1 (configuration not stated)	none (no result: S1P3 antag, KCC2 mod)
Cc1ccc(Oc2nc3ccccc3n3cccc23)cc1	none (no result: S1P3 antag)
NC(=O)COC(=O)/C=C/c1cccc(Br)c1	KCC2 mod -7.7 | KCC2 secondary inactive | KCC2 bumet counter inactive | KCC2 secondary2 inactive | HEK counter1 inactive | KCC2 ouabain inactive | HEK counter2 inactive
COc1cccc(N2CCN(S(=O)(=O)c3ccc4nc(-c5ccccc5)[nH]c4c3)CC2)c1	KCC2 mod 9.13 | KCC2 secondary inactive | KCC2 bumet counter inactive | KCC2 secondary2 inactive | HEK counter1 inactive | KCC2 ouabain inactive | HEK counter2 inactive
C=C(C)CSc1nc2c(c(=O)n(C)c(=O)n2C)n1Cc1ccccc1	none (no result: S1P3 antag, KCC2 mod)
COc1cc(NS(=O)(=O)c2ccc(NC(=S)NC(=O)C3CCCC3)cc2)nc(OC)n1	none (no result: S1P3 antag)
O=C1CS/C(=C/C(=O)c2cccc(Cl)c2)N1	KCC2 mod 6.79 | KCC2 secondary inconclusive | KCC2 bumet counter 0.0236 | KCC2 secondary2 inactive | HEK counter1 0.0111 | KCC2 ouabain 0.0513 | HEK counter2 0.0112
